Data published in PubChem BioAssay (EPA / NIEHS).
Inconclusive results are not listed. Some structures have more than one record in an assay (separate samples or runs), and their calls can disagree. The source made the active and inactive calls. How the source made its calls, unless noted: active means hit-call score of the fitted dose curve at least 0.9, where 1 is the maximum; inactive means score below 0.9.

What was measured:
[1] = molecular target: Oxysterols receptor LXR-alpha (Homo sapiens) (UniProt Q13133); assay: ATG_LXRa_TRANS: Attagene TRANS-FACTORIAL HepG2 Assay for human Liver X Receptor alpha (LXRa) (AID 2282980; active means hit-call score of the fitted dose curve at least 0.9, where 1 is the maximum); details: HepG2 Attagene TRANS reporter, LXRa transactivation
Procedure, shortened: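 Chemical-induced reporter mRNA measured by RT-PCR with fluorescent labelling and capillary electrophoresis after 24 h dosing of transiently transfected HepG2 cells expressing exogenous NR-Gal4 chimeras; increases scored against DMSO baseline.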

[2] = ATG_M_32_TRANS: Attagene TRANS-FACTORIAL HepG2 Assay for M32 Transcription Factor (Internal Marker) (AID 2282984; active means hit-call score of the fitted dose curve at least 0.9, where 1 is the maximum;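 further: transcript level of a background control reporter unit measured by RT-PCR and capillary electrophoresis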); details: HepG2 Attagene TRANS M32 internal marker reporter
Procedure, shortened: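 After 24 h dosing of transfected HepG2 cells, total RNA was reverse-transcribed, reporter sequences PCR-amplified, 6-FAM labelled by primer extension and HpaI-digested before capillary electrophoresis. Signal increase over DMSO was fitted.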

[3] = molecular target: Transcriptional activator Myb (Homo sapiens) (UniProt P10242); assay: ATG_Myb_CIS: Attagene CIS-FACTORIAL HepG2 Assay for human Myeloblastosis (Myb) Proto-Oncogene Transcription Factor (AID 2282986); details: HepG2 Attagene CIS-FACTORIAL Myb reporter transcription; actives raise or lower the signal
Procedure, shortened: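 Fluorescence signals from capillary electrophoresis of RT-PCR-amplified reporter cDNA give the read-out. Cells: HepG2 transfected with multiple cis-regulated reporter units. Exposure lasts 24 hours; DMSO defines baseline for gain or loss of signal.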

[4] = molecular target: Nuclear respiratory factor 1 (Homo sapiens) (UniProt Q16656); assay: ATG_NRF1_CIS: Attagene CIS-FACTORIAL HepG2 Assay for human Nuclear Respiratory Factor 1 (NRF1) Orphan Gene (AID 2282987); details: HepG2 NRF1 cis-element reporter, Attagene multiplex; actives raise or lower the signal
Procedure, shortened: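 Transcriptional reporter readout, one component of a 52-endpoint multiplexed HepG2 panel. Exposure 24 h; mRNA detected via RT-PCR and fluorescent capillary electrophoresis; fitting in both directions against DMSO.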

[5] = ATG_NFI_CIS: Attagene CIS-FACTORIAL HepG2 Assay for human Nuclear Factor I (NFI) (AID 2282989); details: HepG2 cis-regulatory reporter, NFI response element transcription; actives raise or lower the signal
Procedure, shortened: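 Endogenous TF activity in HepG2 cells transiently transfected with cis-element-driven multiplexed reporter units, read 24 h after dosing. Reporter mRNA quantified by RT-PCR, 6-FAM labelling, HpaI digestion and capillary electrophoresis; bidirectional fit versus DMSO.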

[6] = molecular target: Myc proto-oncogene protein (Homo sapiens) (UniProt P01106); assay: ATG_Myc_CIS: Attagene CIS-FACTORIAL HepG2 Assay for human Myelocytomatosis (Myc) Proto-Oncogene Transcription Factor (AID 2282990); details: HepG2, Attagene cis-reporter transcription factor activity; actives raise or lower the signal
Procedure, shortened: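 DMSO-normalised, bidirectionally fitted reporter mRNA signal. HepG2 cells transfected with cis reporter constructs, treated 24 h; transcripts detected by RT-PCR, 6-FAM primer extension and CE.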

[7] = ATG_NF_kB_CIS: Attagene CIS-FACTORIAL HepG2 Assay for human Nuclear Factor Kappa B (NF-kB) (AID 2282991); details: HepG2 Attagene cis-factorial NF-kB reporter mRNA; actives raise or lower the signal
Procedure, shortened: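 HepG2, transient multi-reporter transfection, cis promoter elements (endogenous TFs). 24 h exposure. Total RNA → RT → PCR → 6-FAM label → HpaI → CE. Gain/loss vs DMSO.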

[8] = ATG_NRF2_ARE_CIS: Attagene CIS-FACTORIAL HepG2 Assay for human Nuclear Factor Erythroid 2 Related Factor 2 (NFR2) response to Antioxidant Response Elements (ARE) (AID 2282992); details: HepG2 Attagene ARE/NRF2 reporter, transcription factor activity; actives raise or lower the signal;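 on AC50: reporter mRNA level measured by RT-PCR and capillary electrophoresis fluorescence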
Procedure, shortened: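 Readout: reporter mRNA quantified by RT-PCR plus FAM-labelled primer extension, HpaI digestion and capillary electrophoresis, 24 h after dosing transfected HepG2 cells. Gain or loss of signal is fitted bidirectionally against DMSO baseline.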

[9] = ATG_Oct_MLP_CIS: Attagene CIS-FACTORIAL HepG2 Assay for human Octamer-Binding Transcription Factor (Oct) (AID 2282993); details: HepG2 Attagene cis-factorial Oct reporter, mRNA; actives raise or lower the signal
Procedure, shortened: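 HepG2 cells transiently transfected with cis-element-driven reporter transcription units (endogenous TF activity); 24 h compound exposure. Reporter mRNA quantified by RT-PCR, 6-FAM labelling, HpaI digestion and capillary electrophoresis; bidirectional fit versus DMSO baseline.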

[10] = molecular target: Cellular tumor antigen p53 (Homo sapiens) (UniProt P04637); assay: ATG_p53_CIS: Attagene CIS-FACTORIAL HepG2 Assay for human p53 Transcription Factor (AID 2282994); details: HepG2 p53 cis-element reporter, Attagene mRNA; actives raise or lower the signal
Procedure, shortened: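 Read-out: reporter mRNA by RT-PCR plus capillary electrophoresis with fluorescence detection. Human HepG2 liver cells carried transfected multi-reporter cis-element constructs, dosed 24 h. Gain or loss of signal fitted bidirectionally against DMSO control.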

[11] = molecular target: Oxysterols receptor LXR-beta (Homo sapiens) (UniProt P55055); assay: ATG_LXRb_TRANS: Attagene TRANS-FACTORIAL HepG2 Assay for human Liver X Receptor beta (LXRb) (AID 2282981; active means hit-call score of the fitted dose curve at least 0.9, where 1 is the maximum); details: HepG2 Attagene TRANS GAL4-LXRb reporter, mRNA
Procedure, shortened: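 Measures induction of a Gal4-driven reporter transcript in HepG2 cells expressing an exogenous LXRb-Gal4 fusion. Cells are exposed to compound for 24 h before RNA isolation and RT-PCR with capillary electrophoresis detection.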

[12] = molecular target: Hepatocyte nuclear factor 4-alpha (Homo sapiens) (UniProt P41235); assay: ATG_HNF4a_TRANS: Attagene TRANS-FACTORIAL HepG2 Assay for human Hepatocyte Nuclear Factor 4 alpha (HNF4a) (AID 2282982; active means hit-call score of the fitted dose curve at least 0.9, where 1 is the maximum); details: HepG2 HNF4a transactivation reporter, mRNA readout
Procedure, shortened: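 In this trans-factorial format, a chimeric HNF4a-GAL4 fusion drives a GAL4-UAS reporter in transfected HepG2 liver cells. After 24 h treatment, reporter mRNA induction is measured by RT-PCR with capillary electrophoresis, relative to DMSO.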

[13] = molecular target: Nuclear receptor subfamily 4 group A member 2 (Homo sapiens) (UniProt P43354); assay: ATG_NURR1_TRANS: Attagene TRANS-FACTORIAL HepG2 Assay for human Nuclear Receptor Related Protein 1 (NURR1) (AID 2282985; active means hit-call score of the fitted dose curve at least 0.9, where 1 is the maximum); details: HepG2 Attagene TRANS reporter, mRNA readout
Procedure, shortened: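 Chimeric NR-Gal4 fusion activity measured in HepG2 after 24 h treatment. Reporter transcripts detected by RT-PCR and capillary electrophoresis fluorescence; positive-direction curve fitting against DMSO.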

[14] = BSK_3C_TissueFactor: BioMAP Diversity Plus: 3C Assay for Tissue Factor Biomarker Activity (AID 2282997); details: BioMAP 3C HUVEC, tissue factor biomarker readout; actives raise or lower the signal
Procedure, shortened: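 Tissue factor on primary human umbilical vein endothelium was read by ELISA 24 h after dosing, gain or loss relative to DMSO. Cytotoxicity ran alongside via SRB (0.1%, TCA-fixed, 560 nm).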

[15] = BSK_3C_uPAR: BioMAP Diversity Plus: 3C Assay for Urokinase-type plasminogen activator receptor (uPAR) Biomarker Activity (AID 2282998); details: BioMAP 3C HUVEC, uPAR biomarker ELISA; actives raise or lower the signal
Procedure, shortened: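 Primary human umbilical vein endothelial cells, 3C system; surface uPAR measured by ELISA 24 h after dosing. Cytotoxicity via SRB total protein in parallel cultures; bidirectional fit against DMSO.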

[16] = BSK_3C_VCAM1: BioMAP Diversity Plus: 3C Assay for Vascular cell adhesion molecule 1 (VCAM1) Biomarker Activity (AID 2282999); details: BioMAP 3C HUVEC, VCAM1 ELISA, cytokine-stimulated; actives raise or lower the signal
Procedure, shortened: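 Vascular primary endothelium (human umbilical vein) was exposed to chemicals and assayed 24 h later. VCAM-1 levels came from ELISA, with DMSO serving as baseline for bidirectional fitting.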

[17] = BSK_4H_Eotaxin3: BioMAP Diversity Plus: 4H Assay for Eotaxin 3 Biomarker Activity (AID 2283000); details: primary human endothelial cells (HUVEC); actives raise or lower the signal
Procedure, shortened: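 Human umbilical vein endothelial cells (BSK_4H system) dosed with test chemical; Eotaxin-3 (CCL26) measured by ELISA 24 h after dosing. Bidirectional curve fitting relative to DMSO negative control as baseline.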

[18] = molecular target: human Peroxisome Proliferator-activated Receptor alpha (PPARa), PPARA (gene 5465) (UniProt Q07869); assay: ATG_PPARa_TRANS: Attagene TRANS-FACTORIAL HepG2 Assay for human Peroxisome Proliferator-activated Receptor alpha (PPARa) (AID 2283001; active means hit-call score of the fitted dose curve at least 0.9, where 1 is the maximum)
Procedure, shortened: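 Cells (HepG2) are transfected with multiple reporter transcription units, exposed to chemical for 24 h, then total RNA is reverse-transcribed and amplified. Labelled products are quantified by capillary electrophoresis; induction is referenced to DMSO.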

[19] = ATG_M_06_TRANS: Attagene TRANS-FACTORIAL HepG2 Assay for M06 Transcription Factor (Internal Marker) (AID 2282983; active means hit-call score of the fitted dose curve at least 0.9, where 1 is the maximum); details: HepG2 Attagene TRANS M06 internal marker reporter
Procedure, shortened: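 Background-control reporter readout: after 24 h chemical exposure of transiently transfected HepG2 (GAL4-UAS reporter units), mRNA quantified by RT-PCR with fluorescent labeling and capillary electrophoresis. Gain-of-signal fitting against DMSO baseline.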

Measured: AC50

Sequence of Cellular tumor antigen p53 (Homo sapiens) (P04637 whole entry, looked up): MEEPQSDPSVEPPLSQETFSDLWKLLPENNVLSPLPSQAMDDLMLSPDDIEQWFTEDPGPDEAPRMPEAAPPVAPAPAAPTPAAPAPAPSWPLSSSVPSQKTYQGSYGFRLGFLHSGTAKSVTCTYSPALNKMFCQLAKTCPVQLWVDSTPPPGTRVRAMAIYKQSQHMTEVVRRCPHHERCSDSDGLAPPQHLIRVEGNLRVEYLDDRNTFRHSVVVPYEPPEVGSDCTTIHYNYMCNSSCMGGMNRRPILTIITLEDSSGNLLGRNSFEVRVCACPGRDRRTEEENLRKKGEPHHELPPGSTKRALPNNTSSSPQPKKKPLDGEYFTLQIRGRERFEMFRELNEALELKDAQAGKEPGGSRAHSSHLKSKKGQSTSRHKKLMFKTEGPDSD
Sequence of Oxysterols receptor LXR-beta (Homo sapiens) (P55055 whole entry, looked up, the tested form may be a part): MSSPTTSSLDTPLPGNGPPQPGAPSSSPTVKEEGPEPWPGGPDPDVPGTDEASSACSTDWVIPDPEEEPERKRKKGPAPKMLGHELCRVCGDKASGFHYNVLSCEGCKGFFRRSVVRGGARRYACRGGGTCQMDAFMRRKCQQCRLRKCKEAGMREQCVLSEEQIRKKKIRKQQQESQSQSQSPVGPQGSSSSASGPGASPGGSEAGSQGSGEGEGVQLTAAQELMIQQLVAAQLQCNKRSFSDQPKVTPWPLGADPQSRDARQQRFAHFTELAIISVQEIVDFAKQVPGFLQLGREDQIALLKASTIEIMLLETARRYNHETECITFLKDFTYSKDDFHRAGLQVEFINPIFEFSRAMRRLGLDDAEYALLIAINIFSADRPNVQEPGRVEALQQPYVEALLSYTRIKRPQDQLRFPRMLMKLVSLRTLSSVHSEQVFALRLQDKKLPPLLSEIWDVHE
Sequence of Transcriptional activator Myb (Homo sapiens) (P10242 whole entry, looked up): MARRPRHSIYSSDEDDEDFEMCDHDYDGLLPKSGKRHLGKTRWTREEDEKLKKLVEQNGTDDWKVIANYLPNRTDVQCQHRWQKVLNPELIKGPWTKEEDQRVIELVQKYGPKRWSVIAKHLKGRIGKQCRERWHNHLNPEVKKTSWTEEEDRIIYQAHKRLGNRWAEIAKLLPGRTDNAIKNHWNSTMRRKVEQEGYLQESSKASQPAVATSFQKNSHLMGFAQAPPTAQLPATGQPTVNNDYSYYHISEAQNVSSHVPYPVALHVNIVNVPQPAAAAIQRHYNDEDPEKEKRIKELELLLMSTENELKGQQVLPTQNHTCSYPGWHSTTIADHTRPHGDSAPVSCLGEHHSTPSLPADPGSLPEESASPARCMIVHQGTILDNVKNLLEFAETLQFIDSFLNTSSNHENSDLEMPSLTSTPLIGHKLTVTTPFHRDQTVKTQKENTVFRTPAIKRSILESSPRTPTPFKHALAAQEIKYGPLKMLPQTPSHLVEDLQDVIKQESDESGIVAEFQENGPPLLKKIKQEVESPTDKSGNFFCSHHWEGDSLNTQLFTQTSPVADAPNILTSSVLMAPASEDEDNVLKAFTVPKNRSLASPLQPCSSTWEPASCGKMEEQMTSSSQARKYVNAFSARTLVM
Sequence of human Peroxisome Proliferator-activated Receptor alpha (PPARa), PPARA (gene 5465) (Q07869 whole entry, looked up): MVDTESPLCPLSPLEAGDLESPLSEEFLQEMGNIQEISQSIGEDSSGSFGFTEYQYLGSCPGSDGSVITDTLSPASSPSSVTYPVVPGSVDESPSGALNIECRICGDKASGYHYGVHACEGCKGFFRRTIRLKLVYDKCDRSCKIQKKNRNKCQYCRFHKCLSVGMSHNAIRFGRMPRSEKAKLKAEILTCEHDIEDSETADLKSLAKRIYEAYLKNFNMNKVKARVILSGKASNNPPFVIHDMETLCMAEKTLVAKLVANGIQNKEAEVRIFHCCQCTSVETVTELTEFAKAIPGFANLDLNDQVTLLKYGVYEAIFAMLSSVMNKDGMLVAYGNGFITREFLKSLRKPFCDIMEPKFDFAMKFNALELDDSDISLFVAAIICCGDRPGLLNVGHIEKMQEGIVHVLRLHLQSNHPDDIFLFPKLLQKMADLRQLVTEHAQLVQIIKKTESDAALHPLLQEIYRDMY
Sequence of Nuclear respiratory factor 1 (Homo sapiens) (Q16656 whole entry, looked up): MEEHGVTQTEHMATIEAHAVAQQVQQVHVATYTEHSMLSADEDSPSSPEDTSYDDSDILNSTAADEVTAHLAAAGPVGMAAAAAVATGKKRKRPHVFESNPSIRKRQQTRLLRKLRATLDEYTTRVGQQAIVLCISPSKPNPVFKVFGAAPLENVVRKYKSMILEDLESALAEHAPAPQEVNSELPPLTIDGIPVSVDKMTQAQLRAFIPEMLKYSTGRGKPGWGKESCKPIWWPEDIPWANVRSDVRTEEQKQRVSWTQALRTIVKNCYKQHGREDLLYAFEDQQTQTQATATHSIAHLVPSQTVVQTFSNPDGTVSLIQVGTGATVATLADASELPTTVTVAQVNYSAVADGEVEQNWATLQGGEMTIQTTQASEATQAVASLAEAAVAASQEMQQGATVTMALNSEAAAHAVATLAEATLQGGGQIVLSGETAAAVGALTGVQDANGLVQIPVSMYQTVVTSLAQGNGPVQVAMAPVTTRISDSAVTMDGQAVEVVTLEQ
Sequence of Hepatocyte nuclear factor 4-alpha (Homo sapiens) (P41235 whole entry, looked up, the tested form may be a part): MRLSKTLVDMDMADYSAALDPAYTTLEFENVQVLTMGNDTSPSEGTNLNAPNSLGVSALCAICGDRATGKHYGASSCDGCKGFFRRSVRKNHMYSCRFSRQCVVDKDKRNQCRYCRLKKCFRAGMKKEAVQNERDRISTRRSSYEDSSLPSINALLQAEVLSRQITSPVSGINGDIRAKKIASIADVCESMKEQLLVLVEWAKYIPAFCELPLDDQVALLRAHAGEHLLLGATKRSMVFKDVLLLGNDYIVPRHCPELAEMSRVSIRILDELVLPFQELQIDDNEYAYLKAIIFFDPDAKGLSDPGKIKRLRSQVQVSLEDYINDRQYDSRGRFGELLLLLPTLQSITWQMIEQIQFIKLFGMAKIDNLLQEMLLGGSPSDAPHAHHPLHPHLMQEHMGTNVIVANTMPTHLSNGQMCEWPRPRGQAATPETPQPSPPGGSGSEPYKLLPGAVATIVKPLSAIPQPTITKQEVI
Sequence of Myc proto-oncogene protein (Homo sapiens) (P01106 whole entry, looked up): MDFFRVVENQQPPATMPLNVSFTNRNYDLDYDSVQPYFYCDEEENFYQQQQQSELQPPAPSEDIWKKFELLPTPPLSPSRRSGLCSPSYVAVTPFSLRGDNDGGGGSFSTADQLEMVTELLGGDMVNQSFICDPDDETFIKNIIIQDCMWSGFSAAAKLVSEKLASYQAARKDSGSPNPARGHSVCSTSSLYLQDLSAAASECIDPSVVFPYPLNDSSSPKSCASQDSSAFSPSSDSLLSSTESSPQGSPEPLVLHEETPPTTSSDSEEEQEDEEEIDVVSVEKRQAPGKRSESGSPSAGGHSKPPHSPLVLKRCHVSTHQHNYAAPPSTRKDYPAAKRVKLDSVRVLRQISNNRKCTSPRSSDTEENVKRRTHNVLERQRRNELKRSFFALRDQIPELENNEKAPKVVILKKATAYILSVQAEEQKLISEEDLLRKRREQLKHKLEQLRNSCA
Sequence of Oxysterols receptor LXR-alpha (Homo sapiens) (Q13133 whole entry, looked up, the tested form may be a part): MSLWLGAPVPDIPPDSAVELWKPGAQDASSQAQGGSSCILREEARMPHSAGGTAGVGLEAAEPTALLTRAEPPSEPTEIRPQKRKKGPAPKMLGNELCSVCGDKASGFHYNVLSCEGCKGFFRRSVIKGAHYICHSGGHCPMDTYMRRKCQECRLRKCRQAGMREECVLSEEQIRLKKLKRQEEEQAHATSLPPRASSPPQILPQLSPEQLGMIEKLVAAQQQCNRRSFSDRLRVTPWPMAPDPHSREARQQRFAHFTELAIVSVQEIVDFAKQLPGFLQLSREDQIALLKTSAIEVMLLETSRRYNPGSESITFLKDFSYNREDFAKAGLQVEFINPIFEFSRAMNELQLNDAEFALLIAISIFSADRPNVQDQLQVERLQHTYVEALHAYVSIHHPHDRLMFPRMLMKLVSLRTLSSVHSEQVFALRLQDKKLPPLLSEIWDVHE
Sequence of Nuclear receptor subfamily 4 group A member 2 (Homo sapiens) (P43354 whole entry, looked up, the tested form may be a part): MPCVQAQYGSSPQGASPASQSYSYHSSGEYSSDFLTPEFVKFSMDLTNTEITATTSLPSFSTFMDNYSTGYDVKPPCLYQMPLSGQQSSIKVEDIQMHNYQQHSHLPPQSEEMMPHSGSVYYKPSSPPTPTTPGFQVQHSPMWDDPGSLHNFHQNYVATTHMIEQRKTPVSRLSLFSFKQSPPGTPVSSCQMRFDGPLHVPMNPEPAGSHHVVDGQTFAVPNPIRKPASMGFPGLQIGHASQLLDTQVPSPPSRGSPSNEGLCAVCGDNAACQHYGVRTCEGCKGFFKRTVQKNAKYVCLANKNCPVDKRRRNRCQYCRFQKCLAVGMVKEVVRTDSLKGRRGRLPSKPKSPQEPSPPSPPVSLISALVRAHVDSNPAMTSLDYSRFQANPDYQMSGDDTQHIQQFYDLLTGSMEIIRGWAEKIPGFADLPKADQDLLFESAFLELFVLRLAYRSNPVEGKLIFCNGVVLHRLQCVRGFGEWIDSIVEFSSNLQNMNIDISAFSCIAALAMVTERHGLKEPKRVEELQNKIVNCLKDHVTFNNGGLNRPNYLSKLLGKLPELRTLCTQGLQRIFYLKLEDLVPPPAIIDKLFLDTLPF

C=Cc1ccc(O)c(OC)c1
inactive: [1] | [2] | [3] | [4] | [5] | [6] | [7] | [9] | [10]
active: [8] 6.89 µM

Oc1ccc(Cc2ccccc2O)cc1
active: [8] 81 µM | [17] 0.149 µM
inactive: [11] | [12] | [2] | [13] | [3] | [4] | [5] | [6] | [9] | [10] | [14] | [15] | [16] | [17] | [18]

Nc1ccn([C@@H]2O[C@H](CO)[C@@H](O)C2O)c(=O)n1 (some centres not stated)
inactive: [11] | [12] | [13] | [3] | [4] | [5] | [6] | [8] | [9] | [18]

OCCN1CN(CCO)CN(CCO)C1
active: [5] 144 µM | [8] 56.5 µM | [9] 160 µM | [14] 20 µM | [15] 32.6 µM | [16] 32.8 µM | [17] 30.2 µM
not listed: [11] | [12] | [13] | [19]
inactive: all other assays above

CCCCCCCCC(C)=O
inactive: [1] | [3] | [4] | [5] | [6] | [7] | [8] | [9] | [10]

COCN(COC)c1nc(N(COC)COC)nc(N(COC)COC)n1
not listed: [1] | [2] | [7] | [13]
inactive: all other assays above

CCCCCCCCCCCCCCCC(=O)OC
not listed: [1] | [7] | [13] | [14] | [15] | [16] | [17] | [19]
inactive: all other assays above
